According to the supplement of paper PMC7156485:
± gives the standard deviation of the averaged measurements.

Key:
Conditions in all cases: concentration: 10 µM; 24 h
HCC1569 [1] = experiment: cell number relative to DMSO (% of DMSO); higher = more cells (less growth inhibition / toxicity)
Summary of the method: (§1)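 Compounds were applied at 10 µM for 24 h at 37 °C, in triplicate, to HCC1569 and TDF cells. The cells were then fixed and stained for H1.0, and nuclei were counterstained with DAPI. Nuclear H1.0 intensity or cell number is reported relative to the plate control as a percent, taking the median of replicates. Smoothing for positional effects was applied to HCC1569 values only.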

TDF [2] = experiment: as above
Summary of the method: as §1

TDF [3] = experiment: H1.0 immunofluorescence intensity relative to DMSO (% of DMSO); higher = stronger H1.0 induction, active = 120 or more
Summary of the method: as §1

HCC1569 [4] = experiment: H1.0 immunofluorescence intensity relative to DMSO (% of DMSO); higher = stronger H1.0 induction, active = 140 or more
Summary of the method: as §1
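For H1.0 immunofluorescence intensity relative to DMSO in this document: TDF is a line of transformed human dermal fibroblasts of mesenchymal origin.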
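For cell number relative to DMSO in this document: TDF denotes transformed human dermal fibroblasts of mesenchymal origin.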

| Structure (SMILES) | cell number (HCC1569 [1]) | cell number (TDF [2]) | H1.0 immunofluorescence intensity (TDF [3]) | H1.0 immunofluorescence intensity (HCC1569 [4]) |
| --- | --- | --- | --- | --- |
| C=C1CC2C3C=C(C)C4=CC(=O)CCC4(C)C3CCC2(C)C1(OC(C)=O)C(C)=O (stereo not drawn) [Melengestrol Acetate] | 102 | 103 | 94.3 (inactive) | 109 (inactive) |
| CCn1ccnc1CC1COc2ccccc2O1.Cl (stereo not drawn) [Imiloxan hydrochloride] | 103 | 105 | 88 (inactive) | 100 (inactive) |
| COc1cc(/C=C/C(=O)CC(=O)/C=C/c2ccc(O)cc2)ccc1O | 66.5 | 66.7 | 98.3 (inactive) | 161 (active) |
| CCCCCCCCCCCCCCC(O)C(O)C(N)CO (stereo not drawn) [Phytosphingosine] | 98.8 | 75.6 | 124 (active) | 104 (inactive) |
| CCCCC(C)(O)CC=CC1C(O)CC(=O)C1CCCCCCC(=O)O (stereo not drawn) [Misoprostol, free acid] | 100 | 85.8 | 95.6 (inactive) | 98.8 (inactive) |
| Cc1ccc(CN2C(=O)S/C(=C\c3ccc(Cl)cc3)C2=O)cc1 | 99.6 | 117 | 98.2 (inactive) | 97.2 (inactive) |
| CCN(CC)C(=S)SSC(=S)N(CC)CC [Disulfiram] | 93.4 ± 1.7 | 39 ± 4.7 | 123 (active) | 116 (inactive) |
| COc1cc2ncnc(Nc3cccc(Cl)c3)c2cc1OC | 83.8 | 88 | 99.4 (inactive) | 111 (inactive) |
| CCCCCC=CC=CC(O)CCCCCCCC(=O)O (stereo not drawn) | 104 | 100 | 100 (inactive) | 100 (inactive) |
| CC(C)Cc1ccc(C(C)C(=O)O)cc1 (stereo not drawn) [S(+)-Ibuprofen] | 103 | 108 | 96 (inactive) | 90.5 (inactive) |
| CC1OC(Oc2c(-c3cc(O)c(O)c(O)c3)oc3cc(O)cc(O)c3c2=O)C(O)C(O)C1O (stereo not drawn) [Myricitrin] | 103 | 101 | 94.8 (inactive) | 83.5 (inactive) |
| CCN(CC)CCCC(C)Nc1c2ccc(Cl)cc2nc2ccc(OC)cc12 (stereo not drawn) [Quinacrine] | 89.3 | 39.5 | 118 (inactive) | 180 (active) |
| CC1CCN(CCC2CCCN2S(=O)(=O)c2cccc(O)c2)CC1.Cl (stereo not drawn) | 102 | 109 | 92.1 (inactive) | 107 (inactive) |
| CC(C)CC(NC(=O)C(Cc1c[nH]c2ccccc12)NC(=O)C(Cc1ccc(O)cc1)NC(=O)C(CO)NC(=O)C(Cc1c[nH]c2ccccc12)NC(=O)C(Cc1cnc[nH]1)NC(=O)C1CCC(=O)N1)C(=O)NC(CCCN=C(N)N)C(=O)N1CCCC1C(=O)NCC(N)=O (stereo not drawn) [Triptorelin] | 107 | 89.6 | 97.7 (inactive) | 103 (inactive) |
| COc1ccc(CC(=O)NC(N=C(NC#N)Nc2cccc3ncccc23)C(C)(C)C)cc1OC (stereo not drawn) | 99.9 | 107 | 93.5 (inactive) | 96.8 (inactive) |
| Cl.O=C(O)C1=CCNCC1 [Isoguvacine hydrochloride] | 106 | 108 | 106 (inactive) | 98.2 (inactive) |
| CCc1[nH]c(-c2ccc(OC)cc2)nc1-c1ccncc1 | 98.5 | 99.6 | 97 (inactive) | 120 (inactive) |
| CC(C(O)c1ccc(O)cc1)N1CCC(Cc2ccccc2)CC1.CC(C(O)c1ccc(O)cc1)N1CCC(Cc2ccccc2)CC1.O=C(O)C(O)C(O)C(=O)O (stereo not drawn) [Ifenprodil tartrate] | 101 | 108 | 100 (inactive) | 96.7 (inactive) |
| CC(C)CCNC(C)C1CCC2C3CC=C4CC(O)CCC4(C)C3CCC12C (stereo not drawn) [22-Azacholesterol] | 104 | 98.5 | 104 (inactive) | 110 (inactive) |
| CN1CCCC1c1cccnc1.O=C(O)C(O)C(O)C(=O)O.O=C(O)C(O)C(O)C(=O)O (single isomer, unassigned; (-)) [(-)-Nicotine hydrogen tartrate salt] | 102 | 103 | 90 (inactive) | 99.2 (inactive) |
| Cl.OC(CCN1CCCCC1)(c1ccccc1)C1CCCCC1 (stereo not drawn) [Trihexyphenidyl hydrochloride] | 103 | 104 | 94 (inactive) | 75.4 (inactive) |
| CC(Cc1ccc(O)c(O)c1)(NN)C(=O)O.O (stereo not drawn) [Carbidopa.H2O] | 103 | 107 | 99.8 (inactive) | 104 (inactive) |
